Data from publication PMC7862700, “An all-to-all approach to the identification of sequence-specific readers for epigenetic DNA modifications on cytosine”.

Legend:
Experiment in all cases: DAPPL (digital affinity profiling via proximity ligation, sequencing); 10 mM Tris-HCl pH 7.5, 50 mM NaCl, 1 mM DTT, 4% glycerol, room temperature, 30 min; GST-TFs on glutathione beads, 16-mer random dsDNA library, 0.1% formaldehyde crosslink after washing; high values mean tight binding
Conditions in all cases: protein: recombinant; tags: N-terminal GST; dsDNA, one strand shown
ELK1 = molecular target: T1, ELK1 (Homo sapiens, UniProt P19419 1-428)
T1 sequence: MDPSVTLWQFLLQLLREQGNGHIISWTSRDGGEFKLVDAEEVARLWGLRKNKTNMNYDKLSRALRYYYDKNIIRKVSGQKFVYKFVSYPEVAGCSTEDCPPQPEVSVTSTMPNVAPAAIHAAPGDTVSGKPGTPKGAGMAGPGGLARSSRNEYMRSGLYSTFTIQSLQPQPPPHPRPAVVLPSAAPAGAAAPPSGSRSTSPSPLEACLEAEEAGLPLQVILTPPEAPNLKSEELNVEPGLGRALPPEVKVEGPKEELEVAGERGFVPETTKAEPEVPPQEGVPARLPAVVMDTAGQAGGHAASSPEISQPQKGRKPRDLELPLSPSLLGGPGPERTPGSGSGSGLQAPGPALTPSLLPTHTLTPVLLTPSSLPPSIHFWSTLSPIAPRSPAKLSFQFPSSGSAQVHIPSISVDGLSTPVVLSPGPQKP
Outline: (§1)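 GST fusions of human transcription factors were expressed in yeast and captured with glutathione beads. Once given DNA barcodes and pooled alongside a tag-only sample, they were incubated for 30 min at room temperature with 200 nmole of a random double-stranded 16-mer DNA library in Tris/NaCl/DTT/glycerol buffer, then washed, crosslinked (0.1% formaldehyde), proximity-ligated, PCR-amplified and sequenced on an Illumina NextSeq500. The binding signal of each hexamer is its read frequency for a factor divided by its frequency for the tag-only sample.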

GABPA = molecular target: T2, GABPA (Homo sapiens, UniProt Q06546 1-454)
T2 sequence: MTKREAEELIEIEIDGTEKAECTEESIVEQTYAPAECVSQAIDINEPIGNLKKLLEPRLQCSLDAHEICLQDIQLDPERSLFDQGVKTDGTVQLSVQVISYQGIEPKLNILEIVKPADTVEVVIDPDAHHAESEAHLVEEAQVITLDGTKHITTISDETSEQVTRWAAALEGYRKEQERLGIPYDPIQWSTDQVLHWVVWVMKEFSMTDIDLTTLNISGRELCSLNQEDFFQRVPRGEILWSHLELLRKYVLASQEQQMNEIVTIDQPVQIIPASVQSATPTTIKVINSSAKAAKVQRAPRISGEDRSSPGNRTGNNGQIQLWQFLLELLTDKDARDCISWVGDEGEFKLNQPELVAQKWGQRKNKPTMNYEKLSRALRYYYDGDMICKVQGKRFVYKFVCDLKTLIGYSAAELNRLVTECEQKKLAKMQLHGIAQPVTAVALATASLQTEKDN
Outline: as §1

ELF1 = ELF1 (Homo sapiens, UniProt P32519 1-619)
Chain of ELF1 (P32519 whole entry): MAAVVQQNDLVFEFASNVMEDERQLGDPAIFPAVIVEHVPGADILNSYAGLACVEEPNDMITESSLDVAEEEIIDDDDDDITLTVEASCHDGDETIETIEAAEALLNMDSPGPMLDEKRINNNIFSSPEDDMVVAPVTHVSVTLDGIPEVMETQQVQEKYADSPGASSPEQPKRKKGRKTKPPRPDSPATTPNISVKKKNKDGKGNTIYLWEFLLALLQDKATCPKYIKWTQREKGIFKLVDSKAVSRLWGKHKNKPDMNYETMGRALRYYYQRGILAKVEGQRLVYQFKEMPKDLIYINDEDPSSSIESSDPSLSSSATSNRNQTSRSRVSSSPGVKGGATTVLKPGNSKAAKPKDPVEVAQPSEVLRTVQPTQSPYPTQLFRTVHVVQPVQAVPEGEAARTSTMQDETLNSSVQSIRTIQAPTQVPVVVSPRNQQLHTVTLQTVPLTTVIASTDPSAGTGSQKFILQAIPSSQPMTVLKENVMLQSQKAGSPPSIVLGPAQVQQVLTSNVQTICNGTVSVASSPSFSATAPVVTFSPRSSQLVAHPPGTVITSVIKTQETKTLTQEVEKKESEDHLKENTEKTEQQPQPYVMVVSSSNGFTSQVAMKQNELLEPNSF
Outline: as §1

SPIB = SPIB (Homo sapiens, UniProt Q01892 1-262)
Chain of SPIB (Q01892 whole entry): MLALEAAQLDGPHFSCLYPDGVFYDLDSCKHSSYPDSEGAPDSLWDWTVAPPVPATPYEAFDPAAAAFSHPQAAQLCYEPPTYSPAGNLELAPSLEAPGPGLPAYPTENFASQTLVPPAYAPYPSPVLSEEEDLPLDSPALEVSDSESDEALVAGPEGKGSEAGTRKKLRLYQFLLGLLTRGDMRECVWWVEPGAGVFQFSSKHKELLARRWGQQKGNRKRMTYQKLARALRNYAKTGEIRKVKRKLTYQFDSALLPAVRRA
Outline: as §1

ELK3 = molecular target: T3, ELK3 (Homo sapiens, UniProt P41970 1-407)
T3 sequence: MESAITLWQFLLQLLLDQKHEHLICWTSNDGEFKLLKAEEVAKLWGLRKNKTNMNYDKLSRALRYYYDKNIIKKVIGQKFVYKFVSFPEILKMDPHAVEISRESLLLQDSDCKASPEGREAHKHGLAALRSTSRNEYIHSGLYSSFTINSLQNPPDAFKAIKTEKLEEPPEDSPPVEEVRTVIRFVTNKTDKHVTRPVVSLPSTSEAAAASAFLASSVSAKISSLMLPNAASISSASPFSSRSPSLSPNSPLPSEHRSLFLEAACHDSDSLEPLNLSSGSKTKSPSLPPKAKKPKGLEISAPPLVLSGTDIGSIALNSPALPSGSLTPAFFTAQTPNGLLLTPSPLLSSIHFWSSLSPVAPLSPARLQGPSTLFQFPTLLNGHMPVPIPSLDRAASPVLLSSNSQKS
Outline: as §1

SPIC = molecular target: T4, SPIC (Homo sapiens, UniProt Q8N5J4 1-248)
T4 sequence: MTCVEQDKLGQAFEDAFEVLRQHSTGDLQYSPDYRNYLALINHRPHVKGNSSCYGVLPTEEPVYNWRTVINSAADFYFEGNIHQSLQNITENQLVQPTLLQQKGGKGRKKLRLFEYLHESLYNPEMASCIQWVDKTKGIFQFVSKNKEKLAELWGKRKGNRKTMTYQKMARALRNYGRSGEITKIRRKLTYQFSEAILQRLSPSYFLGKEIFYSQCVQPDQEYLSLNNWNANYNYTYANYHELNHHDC
Outline: as §1

ELK4 = molecular target: T5, ELK4 (Homo sapiens, UniProt P28324-2 1-405)
T5 sequence: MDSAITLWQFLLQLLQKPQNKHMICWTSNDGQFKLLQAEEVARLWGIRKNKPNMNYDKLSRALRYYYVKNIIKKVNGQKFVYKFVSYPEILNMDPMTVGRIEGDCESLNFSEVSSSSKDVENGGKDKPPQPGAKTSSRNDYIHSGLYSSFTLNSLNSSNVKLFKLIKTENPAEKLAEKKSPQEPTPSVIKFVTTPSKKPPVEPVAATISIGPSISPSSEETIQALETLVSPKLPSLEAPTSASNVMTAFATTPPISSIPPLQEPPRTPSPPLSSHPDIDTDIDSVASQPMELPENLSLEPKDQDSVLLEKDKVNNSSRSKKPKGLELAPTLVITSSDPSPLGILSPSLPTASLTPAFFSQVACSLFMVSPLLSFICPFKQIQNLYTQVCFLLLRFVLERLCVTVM
Outline: as §1

ERF = molecular target: T6, ERF (Homo sapiens, UniProt P50548 1-548)
T6 sequence: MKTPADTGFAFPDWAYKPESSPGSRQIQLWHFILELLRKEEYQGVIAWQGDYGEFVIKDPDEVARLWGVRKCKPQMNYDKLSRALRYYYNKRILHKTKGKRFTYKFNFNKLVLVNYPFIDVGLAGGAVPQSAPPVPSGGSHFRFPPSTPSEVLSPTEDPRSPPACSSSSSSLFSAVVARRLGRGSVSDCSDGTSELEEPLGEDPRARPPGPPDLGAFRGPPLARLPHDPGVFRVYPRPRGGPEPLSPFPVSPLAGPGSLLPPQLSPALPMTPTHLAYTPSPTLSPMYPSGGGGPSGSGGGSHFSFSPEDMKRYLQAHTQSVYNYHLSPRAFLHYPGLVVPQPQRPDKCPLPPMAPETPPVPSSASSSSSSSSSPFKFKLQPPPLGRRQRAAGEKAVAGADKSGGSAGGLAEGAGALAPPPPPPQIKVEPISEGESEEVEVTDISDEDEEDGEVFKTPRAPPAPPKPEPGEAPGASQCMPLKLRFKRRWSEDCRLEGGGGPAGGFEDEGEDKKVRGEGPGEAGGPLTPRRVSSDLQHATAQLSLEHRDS
Outline: as §1

ETV3L = molecular target: T7, ETV3L (Homo sapiens, UniProt Q6ZN32 1-361)
T7 sequence: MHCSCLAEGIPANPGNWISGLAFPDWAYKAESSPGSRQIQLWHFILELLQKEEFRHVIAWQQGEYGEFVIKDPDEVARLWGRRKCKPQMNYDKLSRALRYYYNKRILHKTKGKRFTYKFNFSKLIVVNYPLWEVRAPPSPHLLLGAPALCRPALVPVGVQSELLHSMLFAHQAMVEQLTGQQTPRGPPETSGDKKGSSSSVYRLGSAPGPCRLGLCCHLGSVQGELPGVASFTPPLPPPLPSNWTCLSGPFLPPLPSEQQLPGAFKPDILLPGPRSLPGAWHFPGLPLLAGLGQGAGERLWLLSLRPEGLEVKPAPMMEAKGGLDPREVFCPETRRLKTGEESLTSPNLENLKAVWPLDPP
Outline: as §1

ETS2 = molecular target: T8, ETS2 (Homo sapiens, UniProt P15036 1-469)
T8 sequence: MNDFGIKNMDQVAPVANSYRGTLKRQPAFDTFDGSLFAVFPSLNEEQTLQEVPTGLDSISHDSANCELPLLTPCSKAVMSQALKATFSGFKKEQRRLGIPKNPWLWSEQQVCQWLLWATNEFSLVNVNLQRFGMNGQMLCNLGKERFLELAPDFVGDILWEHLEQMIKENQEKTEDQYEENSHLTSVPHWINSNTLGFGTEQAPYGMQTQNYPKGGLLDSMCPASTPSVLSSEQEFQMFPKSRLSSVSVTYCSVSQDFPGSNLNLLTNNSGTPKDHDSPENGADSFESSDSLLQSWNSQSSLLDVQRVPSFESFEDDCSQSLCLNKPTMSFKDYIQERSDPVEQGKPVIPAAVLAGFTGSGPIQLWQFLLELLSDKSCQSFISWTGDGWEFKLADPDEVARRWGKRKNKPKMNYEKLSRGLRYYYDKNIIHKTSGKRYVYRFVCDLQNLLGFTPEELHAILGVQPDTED
Outline: as §1

SPDEF = molecular target: T9, SPDEF (Homo sapiens, UniProt O95238 1-335)
T9 sequence: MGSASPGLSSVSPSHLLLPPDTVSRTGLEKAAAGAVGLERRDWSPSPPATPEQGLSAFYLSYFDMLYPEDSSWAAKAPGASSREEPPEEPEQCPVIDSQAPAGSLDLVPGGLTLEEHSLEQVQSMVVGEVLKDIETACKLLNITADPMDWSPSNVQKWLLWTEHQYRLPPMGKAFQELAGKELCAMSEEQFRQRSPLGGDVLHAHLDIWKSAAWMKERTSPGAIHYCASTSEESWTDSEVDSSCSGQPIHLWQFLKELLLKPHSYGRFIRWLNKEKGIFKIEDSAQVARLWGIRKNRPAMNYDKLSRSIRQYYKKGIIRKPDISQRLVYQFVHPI
Outline: as §1

ELF4 = ELF4 (Homo sapiens, UniProt Q99607 1-663)
Chain of ELF4 (Q99607 whole entry): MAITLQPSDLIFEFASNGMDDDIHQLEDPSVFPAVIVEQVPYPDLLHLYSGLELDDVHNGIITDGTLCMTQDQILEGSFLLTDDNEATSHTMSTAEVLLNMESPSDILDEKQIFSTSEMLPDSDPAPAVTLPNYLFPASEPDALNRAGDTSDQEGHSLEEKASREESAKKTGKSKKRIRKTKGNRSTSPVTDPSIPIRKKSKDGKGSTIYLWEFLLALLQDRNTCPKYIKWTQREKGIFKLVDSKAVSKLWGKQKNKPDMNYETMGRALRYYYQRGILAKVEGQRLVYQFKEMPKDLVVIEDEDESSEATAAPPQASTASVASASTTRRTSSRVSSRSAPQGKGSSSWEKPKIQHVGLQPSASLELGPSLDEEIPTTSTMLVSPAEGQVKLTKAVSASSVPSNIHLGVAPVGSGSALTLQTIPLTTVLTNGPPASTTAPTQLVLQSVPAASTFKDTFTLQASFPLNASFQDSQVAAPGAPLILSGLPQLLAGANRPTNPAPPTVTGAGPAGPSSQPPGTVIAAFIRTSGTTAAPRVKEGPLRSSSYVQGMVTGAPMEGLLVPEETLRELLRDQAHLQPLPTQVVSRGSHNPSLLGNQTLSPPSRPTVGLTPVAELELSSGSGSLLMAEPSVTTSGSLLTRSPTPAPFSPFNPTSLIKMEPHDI
Outline: as §1

ELF3 = molecular target: T10, ELF3 (Homo sapiens, UniProt P78545 1-371)
T10 sequence: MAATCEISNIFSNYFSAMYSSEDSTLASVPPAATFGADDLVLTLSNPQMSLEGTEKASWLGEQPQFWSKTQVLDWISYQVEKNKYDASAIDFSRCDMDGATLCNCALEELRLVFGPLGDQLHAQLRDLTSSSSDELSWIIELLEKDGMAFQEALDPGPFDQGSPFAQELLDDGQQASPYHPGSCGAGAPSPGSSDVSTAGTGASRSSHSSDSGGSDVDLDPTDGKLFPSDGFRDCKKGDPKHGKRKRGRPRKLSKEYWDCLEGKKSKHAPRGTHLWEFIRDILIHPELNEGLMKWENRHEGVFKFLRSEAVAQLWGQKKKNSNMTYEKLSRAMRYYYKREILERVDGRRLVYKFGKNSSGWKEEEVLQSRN
Outline: as §1

ETV3 = molecular target: T11, ETV3 (Homo sapiens, UniProt P41162-2 1-143)
T11 sequence: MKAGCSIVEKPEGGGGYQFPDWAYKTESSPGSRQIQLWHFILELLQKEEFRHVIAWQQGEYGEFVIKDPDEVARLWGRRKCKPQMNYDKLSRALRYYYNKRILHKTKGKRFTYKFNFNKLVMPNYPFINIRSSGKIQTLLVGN
Outline: as §1

Q: How did the binding signal (ELK1) turn out when GTATTG was run?
A: 1.01 fold enrichment (6-mer frequency, TF over GST control)

Q: And the binding signal (GABPA)?
A: 1.04 fold enrichment (6-mer frequency, TF over GST control)

Q: What about the binding signal (ELF1) of the same sequence?
A: 1.04 fold enrichment (6-mer frequency, TF over GST control)

Q: What about the binding signal (SPIB) of the same sequence?
A: 1.1 fold enrichment (6-mer frequency, TF over GST control)

Q: And the binding signal (ELK3)?
A: 1.08 fold enrichment (6-mer frequency, TF over GST control)

Q: And the binding signal (SPIC)?
A: 1.11 fold enrichment (6-mer frequency, TF over GST control)

Q: And the binding signal (ELK4)?
A: 1.05 fold enrichment (6-mer frequency, TF over GST control)

Q: And the binding signal (ERF)?
A: 1 fold enrichment (6-mer frequency, TF over GST control)

Q: And the binding signal (ETV3L)?
A: 1.01 fold enrichment (6-mer frequency, TF over GST control)

Q: What about the binding signal (ETS2) of the same sequence?
A: 1 fold enrichment (6-mer frequency, TF over GST control)

Q: What about the binding signal (SPDEF) of the same sequence?
A: 1 fold enrichment (6-mer frequency, TF over GST control)

Q: ATGGGA was tested. Which binding signal (SPIC) did it give?
A: 1.05 fold enrichment (6-mer frequency, TF over GST control)

Q: Which binding signal (SPIC) does the source give for AGACTC here?
A: 1.06 fold enrichment (6-mer frequency, TF over GST control)

Q: With GGGCAT as the sequence, how does the binding signal (SPIC) read?
A: 1 fold enrichment (6-mer frequency, TF over GST control)

Q: Which binding signal (SPIC) does the source give for GACTCG here?
A: 1.02 fold enrichment (6-mer frequency, TF over GST control)

Q: How did the binding signal (SPIB) turn out when GTATGA was run?
A: 1.05 fold enrichment (6-mer frequency, TF over GST control)

Q: And the binding signal (SPIC)?
A: 1.09 fold enrichment (6-mer frequency, TF over GST control)

Q: And the binding signal (ELF4)?
A: 1.03 fold enrichment (6-mer frequency, TF over GST control)

Q: What about the binding signal (ELK4) of the same sequence?
A: 1.01 fold enrichment (6-mer frequency, TF over GST control)

Q: And the binding signal (ELF3)?
A: 1.02 fold enrichment (6-mer frequency, TF over GST control)

Q: What about the binding signal (ETS2) of the same sequence?
A: 1.01 fold enrichment (6-mer frequency, TF over GST control)

Q: What about the binding signal (ETV3) of the same sequence?
A: 1.02 fold enrichment (6-mer frequency, TF over GST control)

Q: Which binding signal (SPIC) does the source give for GGTCCA here?
A: 1.02 fold enrichment (6-mer frequency, TF over GST control)
